# EWS-Fli inh = EWS/Fli-driven NR0B1 reporter inhibitors, primary screen, A673 cells, NR0B1 luciferase, luminescence, MLPCN library; 0.67% of 350,000 active; inhibition, % at 12.6 µM; AID 651661, 2012; viability-normalised;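 active means mean inhibition of at least 50% after viability correction, with every replicate also passing that limit; inconclusive means mean reaches 50% but only one of two replicates passes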;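 further: firefly luciferase signal divided by Alamar Blue viability fluorescence both relative to DMSO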
# PAX8 reporter = inhibitors of PAX8-driven TPO luciferase reporter, primary screen, RMG-I cells, single concentration; 1.2% of 360,000 active; inhibition, % at 12.6 µM; SteadyGlo, 24 h; AID 652154, 2013;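 active means mean replicate inhibition at least 60% with every replicate also reaching 60%; inconclusive means only one of the two criteria is met; inactive means mean below 60% and not all replicates reaching 60%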;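 further: luciferase light reporting Pax8 driven TPO promoter activity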
# Shn3 inh set2 = reduction of Shn3 3'UTR firefly luciferase signal, primary screen, Schnurri-3 inhibitor project, cell-based, Clone20 osteoblasts, set 2. inhibition, % at 12.5 µM. Clone20 osteoblast Shn3 3'UTR firefly luciferase, 24 h. 0.52% of 360,000 active. AID 588674, 2011;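 active means mean inhibition of at least 75% with every replicate also reaching 75%; inconclusive means mean inhibition at least 75% but some replicate below; inactive means mean inhibition below 75%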
# LGR2 antag = inhibitors of bursicon-induced LGR2 CRE-luciferase signal, primary screen, cell-based, HEK293, CRE-luciferase reporter, bursicon stimulation. bursicon-stimulated, 4 h. 0.35% of 380,000 active. inhibition, % at 9.99 µM;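 active means drop in luminescence signal, shown as inhibition above about 50% in the replicate tests, limit read from the data, passing the limit was not always enough; inconclusive means probably only some replicates passing the limit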;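 further: agonist challenge used bursicon conditioned medium at about half maximal strength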
# CF NFkB block = inhibitors of PAF-induced NF-kB signaling, primary screen, cell-based, GFP fluorescence, uHTS. 0.86% of 360,000 active. KKLEB NF-kB-GFP reporter, GFP fluorescence overnight. AID 588850, 2011. inhibition, % at 5 µM;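 active means at least 50% inhibition at 5 µM, scaled per plate between neutral and stimulator controls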;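 further: PAF is a Pseudomonas aeruginosa culture filtrate used as stimulus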
# KKLEB cytotox = cytotoxicity in KKLEB CF airway cells, primary screen, cytotoxicity control for CF NF-kB inhibitor project, cell-based, uHTS, fluorescence assay plates; KKLEB CF airway cells viability, ATPlite luminescence, overnight; hits give low values; cells stimulated with P. aeruginosa culture filtrate; activity change (cytotoxicity), % at 5 µM; 0.36% of 360,000 active; AID 602141, 2011;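 active means corrected activity change at or below -50% at 5 µM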
# Hits are given with their value; . = inactive; ? = inconclusive; / = no result shown. Sampled rows, rich in hits. Any-hit rate of the full collection: about 2%.
SMILES,EWS-Fli inh,PAX8 reporter,Shn3 inh set2,LGR2 antag,CF NFkB block,KKLEB cytotox
O=C(Cc1ccncc1)NCC[C@H]1CC[C@H](NC(=O)C2CCCCC2)[C@H](CO)O1,.,.,/,.,/,/
CCC/C(=C1/c2ccccc2C(=O)N1c1ccccc1)c1ccc2c(c1)OCCO2,62.0,.,.,.,.,.
O=C1CC(Sc2nnc(-c3ccccc3)o2)C(=O)N1c1ccccc1 (stereo unspecified),/,72,.,/,.,.
CCOc1ccc(-c2nc(CSCC(=O)N3CCN(c4cccc(OC)c4)CC3)c(C)o2)cc1,88,.,.,.,.,.
CCCCNC(=S)Nc1ccc(Cl)cc1,78,.,.,.,.,.
O=C(O)c1cc2c(N3CCC(Cc4ccccc4)CC3)ncnc2s1,.,.,.,.,.,.
Nc1ccc(-c2ncc(-c3ccccc3)o2)cc1,64.9,.,.,.,.,.
O=C(N[C@H]1CC[C@@H](CCNS(=O)(=O)c2ccccc2Cl)O[C@H]1CO)c1ccc(F)cc1,.,.,/,.,/,/
COc1cc(OC)c2c(-c3cccc(-c4ccc(CO)cc4)c3)cc(=O)oc2c1,/,/,.,/,57.1,.
CCCCCCC[N+](CC)(CC)CCCCc1ccc(Cl)cc1,.,87,?,.,.,.
COc1ccccc1NC(=O)N1C[C@@H](O)COC[C@@H]2O[C@H](CC(=O)N3CCC(Cc4ccccc4)CC3)CC[C@H]21,.,.,/,.,/,/
COc1cc(/C=C2\N=C(c3ccccc3)NNC2=O)cc(OC)c1OC,56,.,/,.,.,.
CCCNC(=O)N1CC2(C1)CN(C(=O)CC)[C@H](CO)c1c2c2ccc(OC)cc2n1C,.,/,/,.,/,/
COc1cccc(NC(=O)CN(C)CC(=O)Nc2ccc3c(c2)OCO3)c1,.,.,.,.,.,.
COc1cccc(-n2c(SCC(=O)N3CCOCC3)nc3c([nH]c4ccccc43)c2=O)c1,/,/,.,/,.,-55
COc1ccc2c3c([nH]c2c1)[C@@H](CO)N(Cc1cccc(Cl)c1)CC31CN(C(C)=O)C1,.,.,/,.,/,/
Cc1cc(C)nc(Sc2ccc([N+](=O)[O-])cc2[N+](=O)[O-])n1,/,93.9,.,.,.,.
C=CC(=O)Nc1ccc(Nc2nc(NC3CCC(N(C)C)CC3)nc3c2ncn3C(C)C)cc1 (stereo unspecified),/,/,94,/,94,-74
COc1cc(N)ccc1Nc1c2ccccc2nc2ccccc12,/,/,.,/,.,.
COc1cc(/C=C2\COC/C(=C\c3cc(OC)c(OC)c(OC)c3)C2=O)cc(OC)c1OC,73.7,106.1,96.1,/,93.3,-67.2
Cc1cc(/C=N/NC(=O)c2c(Br)cnn2C)c(C)n1-c1cccc(Br)c1,.,77,.,.,.,.
C[C@@H]1CN([C@@H](C)CO)S(=O)(=O)c2ccc(C#CCC3CCCC3)cc2O[C@@H]1CN(C)C(=O)CC1CC1,.,.,/,.,/,/
O=S(=O)(c1ccc(F)c(F)c1F)N1CCN(c2ncnc3sccc23)CC1,.,.,?,.,.,.
C[C@@H]1CN([C@H](C)CO)C(=O)c2c(c3ccccc3n2C)-c2ccccc2CO[C@@H]1CN(C)Cc1ccc(C(F)(F)F)cc1,.,.,/,.,/,/
Cc1[nH]c2ccccc2c1C(=O)CSc1ccccc1,/,.,.,.,.,.
SMILES,EWS-Fli inh,PAX8 reporter,Shn3 inh set2,LGR2 antag,CF NFkB block,KKLEB cytotox
CN1c2ccc(C3=CCCCC3)cc2[C@H]2[C@H](CCN2C(=O)NC2CCCCC2)[C@@H]1CO,.,77,/,.,/,/
C[C@@H]1CN([C@H](C)CO)C(=O)c2cc(NC(=O)NC3CCCCC3)ccc2O[C@@H](C)CCCCO[C@H]1CN(C)Cc1ccc(C(F)(F)F)cc1,.,105,/,.,/,/
C[C@H]1CN([C@@H](C)CO)C(=O)Cc2cc(NC(=O)Nc3ccc4c(c3)OCO4)ccc2O[C@@H]1CN(C)Cc1ccc(-c2ccccc2)cc1,.,78,/,.,/,/
COc1cc(/C=N/NC(=O)c2nc(-c3ccccc3)n(-c3ccccc3)n2)ccc1O,/,.,.,.,.,.
Clc1ccc(-n2ncc3c(N4CCCCCC4)ncnc32)cc1,80,.,.,96,.,-52
CCC(C)(C)NC(=O)c1cc(C(=O)OC)cc([N+](=O)[O-])c1,/,.,.,/,.,.
O=C(Cc1ccc(NC(=O)C2CCCN(C(=O)C3CCCCC3)C2)cc1)Nc1ccc(C(=O)N2CCOCC2)cc1 (stereo unspecified),.,.,.,.,.,.
C[C@H]1CN([C@@H](C)CO)C(=O)CCCn2nncc2CO[C@@H]1CN(C)C(=O)Nc1ccc(-c2cccs2)cc1,.,76,/,.,/,/
C[C@H](CO)N1C[C@H](C)[C@@H](CN(C)Cc2ccncc2)Oc2ccc(NC(=O)C3CCCCC3)cc2C1=O,.,.,/,.,/,/
C[C@H]1CCCCO[C@H](CN(C)S(=O)(=O)c2ccccc2)[C@@H](C)CN([C@@H](C)CO)C(=O)c2cc(NC(=O)CCC(F)(F)F)ccc2O1,.,.,/,.,/,/
Cc1cc(=O)oc2c3c(cc(OCC(=O)Nc4ccc(CCO)cc4)c12)OC(C)(C)CC3,.,/,91,.,.,.
COCC(=O)N[C@H]1CC[C@H](CC(=O)NCc2ccccc2OC)O[C@H]1CO,.,.,/,.,/,/
O=C(O)c1cccc(COc2ccc(CO)cc2Cl)c1,89.0,/,89.5,100.1,.,.
CCOc1ccc(CCN2C(=S)N([C@@H](CC(C)C)CN3CCCC3CN3C(=S)NC[C@@H]3Cc3ccc(O)cc3)C[C@@H]2Cc2ccc(O)cc2)cc1 (stereo partly specified),.,.,86.5,.,.,.
C[C@@H]1CCCCO[C@@H](CN(C)CC2CCCCC2)[C@H](C)CN([C@@H](C)CO)C(=O)c2cc(NC(=O)Nc3cccc4ccccc34)ccc2O1,93.8,.,/,.,/,/

# Source: PubChem
